HCMV antiviral = inhibitors of human cytomegalovirus | HFF cells, HCMV-luciferase reporter, 72 h; stronger effect = lower value | activity change, negative = inhibition, % at 57.5 µM | 410,000 tested, 4.5% active; in the data active means activity change below about -60%; inconclusive means no clear call, values can overlap the other calls; inactive means above about -39%
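Two-dose cell screen: HFF monolayers treated with compounds and infected with luciferase-expressing HCMV at 1 PFU/cell, 72 h at 37C, then lysed for luciferase measurement.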
LASV entry inh = inhibitors of Lassa virus binding or cell entry; Potency, µM (top dose mostly 37.9 µM), hits mostly inhibitors; Lassa virus pseudotype entry inhibition, cell reporter; 300,000 tested, 1.2% active; calls by dose curve; tested in HEK293 cells; further: nearly all actives have a fitted effect of over 50% in size
MARV entry inh = Marburg virus entry inhibition. 300,000 tested, 1.8% active. Potency, µM (top dose mostly 37.8 µM), actives largely listed as inhibitors. Marburg virus pseudotyped entry inhibition, cell reporter; calls by dose curve; tested in HEK293 cells
HCV inhibitor = HCV inhibition; Huh7.5.1 HCVcc-Cre infection, luciferase reporter, 44 h; Potency, µM (doses to about 41.8 µM), actives largely listed as inhibitors; 340,000 tested, 3.4% active
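1,000 cells/well; 4 h culture; + compound; + HCVcc-Cre (~0.5 moi); 44 h; luciferase substrate, RT 15 min; read 15 sec.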
Pf growth 96h = inhibits malaria parasite growth, 96 h; P. falciparum luciferase reporter growth, 96 h; Potency, µM (doses to about 28.7 µM), actives largely listed as inhibitors; 320,000 tested, 6.9% active
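96 h incubation, 37 C, 5% CO2, of luciferase-reporter P. falciparum-infected RBCs (2% hematocrit, 0.05% parasitemia final) with test compounds; endpoint luminescence.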
Pf growth 48h = P. falciparum growth inhibition at 48 hours (one generation) | 310,000 tested, 5.9% active | Potency, µM (top dose mostly 28.7 µM), actives largely listed as inhibitors | P. falciparum luciferase growth in erythrocytes, 48 h
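Luciferase-expressing parasites in RBCs, 2% Hct / 0.1% parasitemia final; RPMI 1640 + 0.5% Albumax; 37 C, 5% CO2, one generation; luminescence read-out, lower signal = inhibition.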
Numbers stand for hits. The list is not random: actives were taken first. Their share in the collection is about 14%. Unless noted, the call rests on the fitted dose curve; in most records, active means well fitted inhibition curve with a large enough effect; inconclusive means small, poorly fitted or top-dose-only effect, or another doubt; inactive means no such curve, though single readings can be large or run the other way.

`CCOc1cc(CNn2cnnc2)cc(Br)c1OCC(=O)NC1CCCCC1` gave HCMV antiviral inactive, LASV entry inh inactive, MARV entry inh inactive, HCV inhibitor inactive, Pf growth 96h 9.28µM and Pf growth 48h inconclusive.
Screening Cc1cc(C)n(-c2nc(N(C)C)nc(N(C)C)n2)n1 returned HCMV antiviral inactive, LASV entry inh inactive, MARV entry inh inactive, HCV inhibitor inactive, Pf growth 96h inactive and Pf growth 48h inconclusive.
For CSc1nc2c(c(=O)n1-c1ccc(F)cc1)SCC2 the results were HCMV antiviral inactive, LASV entry inh inactive, MARV entry inh inactive, HCV inhibitor inactive, Pf growth 96h inactive and Pf growth 48h inactive.
`Cc1cc(C(=O)CSc2nnc(-c3ccncc3)n2-c2ccccc2)c(C)n1C` gave HCMV antiviral inactive, LASV entry inh inactive, MARV entry inh inactive, HCV inhibitor inactive, Pf growth 96h 17µM and Pf growth 48h 15µM.
Screening O=C(NCCN1CCC(n2c(=O)[nH]c3ccccc32)CC1)c1cccc(Cl)c1 returned HCMV antiviral inactive.
`O=C1/C(=C\c2cc(Cl)c(O)c(Cl)c2)SC(=S)N1Cc1ccccc1` gave HCMV antiviral -99, LASV entry inh 4µM, MARV entry inh 6.3µM, HCV inhibitor inconclusive, Pf growth 96h inconclusive and Pf growth 48h inconclusive.
`Cc1cccnc1NC(=O)c1sc2ccccc2c1Cl` gave HCMV antiviral inactive, LASV entry inh inconclusive, MARV entry inh inconclusive, HCV inhibitor inactive, Pf growth 96h inactive and Pf growth 48h inactive.
Screening COc1ccc(CNC(=O)Cn2c(SCC(=O)Nc3ccc(OC)cc3)nc3ccccc32)cc1 returned HCMV antiviral inactive and LASV entry inh inactive.
Screening Cn1c(=O)c2c(Nc3ccc(F)cc3)cc(=O)n(-c3ccccc3)c2n(C)c1=O returned HCMV antiviral inactive, LASV entry inh inactive, MARV entry inh inactive, HCV inhibitor inactive, Pf growth 96h inconclusive and Pf growth 48h 2.33µM.
Screening O=C(C[n+]1ccn(-c2ccccc2)c1)c1ccc([N+](=O)[O-])cc1 returned HCMV antiviral -63.5, HCV inhibitor inconclusive, Pf growth 96h inactive and Pf growth 48h inconclusive.
`O=C(NC1c2ccccc2Oc2ccccc21)c1ccc([N+](=O)[O-])cc1` gave HCMV antiviral inactive, LASV entry inh inactive, MARV entry inh inconclusive and HCV inhibitor inconclusive.
`CCSc1nnc(C)c2ccccc12` gave HCMV antiviral inactive, LASV entry inh inactive, MARV entry inh inactive, HCV inhibitor inconclusive, Pf growth 96h inconclusive and Pf growth 48h inactive.
Cc1c(Cl)cccc1NC(=O)CSc1cc(-c2ccccc2)ncn1 was read as HCMV antiviral inactive, LASV entry inh inactive and MARV entry inh inactive.
CCN1CCN(c2ccc(NS(=O)(=O)c3c(C)nc4sccn4c3=O)cc2Cl)CC1 was read as HCMV antiviral -68, LASV entry inh inactive and MARV entry inh inconclusive.
For CC(C)(C)c1cc(C(=O)N/N=C/c2cc3c(cc2Br)OCO3)n[nH]1 the results were HCMV antiviral inactive, HCV inhibitor 11µM, Pf growth 96h inconclusive and Pf growth 48h inconclusive.
Cc1ccc(-n2nnnc2Sc2nc([N+](=O)[O-])nn2C)cc1C was read as HCMV antiviral inactive, LASV entry inh inactive, MARV entry inh inactive, HCV inhibitor inactive, Pf growth 96h inconclusive and Pf growth 48h 3.3µM.
CC1CCN(S(=O)(=O)c2ccc(C(=O)Nc3nnc(-c4ccccn4)o3)cc2)CC1 was read as HCMV antiviral inactive, LASV entry inh inactive, MARV entry inh inconclusive, HCV inhibitor inactive, Pf growth 96h inactive and Pf growth 48h inactive.
`COc1ccccc1C(=O)NCC(=O)OC(C)C(=O)N1CCOCC1` (stereo unspecified) gave HCMV antiviral inactive, LASV entry inh inactive, MARV entry inh inactive, HCV inhibitor inactive, Pf growth 96h inactive and Pf growth 48h inactive.
Screening Cc1ccc(C(=O)CSc2nnc(COc3ccc(C#N)cc3)n2-c2ccccc2)cc1 returned HCMV antiviral inactive, LASV entry inh inactive, MARV entry inh inactive, HCV inhibitor inactive, Pf growth 96h inconclusive and Pf growth 48h inactive.
CC(C)N=C(N)N=C(N)Nc1ccc(Cl)cc1 was read as HCMV antiviral inactive, HCV inhibitor inactive, Pf growth 96h 0.329µM and Pf growth 48h 1.17µM.
`COc1ccc(CCN2C(=O)c3[nH]nc(-c4ccccc4O)c3C2c2ccc(OC)cc2)cc1` (stereo unspecified) gave HCMV antiviral inactive, LASV entry inh inconclusive and MARV entry inh inactive.
`Cc1ccc(CCNC(=O)C2CC(=O)N(CCc3ccc(C)cc3)C2)cc1` (stereo unspecified) gave HCMV antiviral inactive and LASV entry inh inconclusive.
Screening COc1ccc(/C=N/NC(=O)c2[nH]c(C)c(C(=O)N/N=C/c3ccc(OC)cc3)c2C)cc1 returned HCMV antiviral inactive, LASV entry inh inconclusive, MARV entry inh inconclusive, HCV inhibitor inconclusive, Pf growth 96h inactive and Pf growth 48h inactive.
`O=C(Cn1c(=O)n2ncnc2c2c3c(sc21)CCCC3)c1ccccc1` gave HCMV antiviral inconclusive, LASV entry inh inactive, MARV entry inh inactive, HCV inhibitor inconclusive and Pf growth 48h 12µM.
Screening C/C(N)=C(/C#N)C(=O)CSc1nc2ccccc2c(=O)n1CCCOC(C)C returned HCMV antiviral inconclusive, LASV entry inh inconclusive, MARV entry inh inconclusive, HCV inhibitor inactive, Pf growth 96h inconclusive and Pf growth 48h inconclusive.
`Cc1cn2c(-c3ccc(Cl)cc3)nnc2s1` gave HCMV antiviral inactive, HCV inhibitor 10µM, Pf growth 96h inactive and Pf growth 48h inconclusive.
For Oc1ccc(C(c2nnnn2CCc2ccccc2)N2CCN(c3nc4ccccc4s3)CC2)cc1 (stereo unspecified) the results were HCMV antiviral inactive, HCV inhibitor 13µM, Pf growth 96h inconclusive and Pf growth 48h inconclusive.
COC(=O)CCCCCN1C(=O)NC(c2ccccc2)C(C(=O)OCc2ccccc2)=C1C (stereo unspecified) was read as HCMV antiviral inactive, LASV entry inh inconclusive, MARV entry inh inactive, HCV inhibitor inactive, Pf growth 96h inconclusive and Pf growth 48h inactive.
For COc1ccc([N+](=O)[O-])cc1NC(=O)C(C)N(C)Cc1ccc(Br)cc1 (stereo unspecified) the results were HCMV antiviral inconclusive, LASV entry inh inactive, MARV entry inh inactive, HCV inhibitor inconclusive, Pf growth 96h inconclusive and Pf growth 48h inconclusive.
Screening Oc1ccc(-c2nc3c4c(ncn3n2)-c2ccccc2CC42CCCC2)cc1 returned HCMV antiviral -65, LASV entry inh inactive, MARV entry inh inactive, HCV inhibitor inconclusive, Pf growth 96h inactive and Pf growth 48h inactive.
`Cc1c(Cl)cccc1Nc1ncccc1C(=O)O` gave HCMV antiviral inconclusive, HCV inhibitor inactive, Pf growth 96h inactive and Pf growth 48h inactive.
O=C(O)c1ccc2c(c1)C(=O)N([C@@H](C(=O)O)C(c1ccccc1)c1ccccc1)C2=O was read as Pf growth 96h inactive and Pf growth 48h inactive.
Screening CC1(C)CC(=O)c2c(nc(SCC(=O)Nc3nsc(-c4ccccc4)n3)c(C#N)c2-c2ccccc2)C1 returned HCMV antiviral inactive, LASV entry inh inconclusive, MARV entry inh inconclusive, HCV inhibitor inconclusive, Pf growth 96h 15µM and Pf growth 48h inconclusive.

From PubChem BioAssay
